Assay outcomes from PubChem.
HT1080 IDH1KD tx – kills HT-1080 cells with IDH1 knockdown. AID 686971. HT-1080 IDH1 knockdown viability, ATP luminescence, 48 h. 360,000 compounds, 2% hits. Potency, µM (highest dose often 46.1 µM), most hits filed as cytotoxic
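After a 2 h attachment period, IDH1KD HT-1080 cells took pin-transferred compound for 48 h at 37 °C; ATP-based luminescence after 10 min room-temperature reagent incubation reported viability.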
SW480 rereplic – induces DNA re-replication in SW480 colon adenocarcinoma cells. SW480 DNA re-replication, Hoechst DNA content imaging, 48 h. Potency, µM (series often up to 46.1 µM), usual class: activators. 340,000 compounds, 1.8% hits. AID 624297; further: nearly all actives have a fitted effect of over 55% in size
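Hoechst fluorescence of nuclei (405 nm excitation, 500-530 nm emission) measured by plate-scanning imager after 48 hr compound exposure at 37 C; re-replication scored as increased number of nuclei with elevated intensity.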
MCF10A rereplic – DNA re-replication induction in MCF 10a cells; MCF 10A DNA re-replication, Hoechst nuclear intensity, 48 h; Potency, µM (titrated, usually from 46.1 µM), hits mostly activators; 350,000 compounds, 2.9% hits; AID 624296; further: nearly all actives have a fitted effect of over 50% in size
KB-3-1 cytotox – KB-3-1 parental cell cytotoxicity; KB-3-1 viability, CellTiter-Glo ATP luminescence, 72 h; Potency, µM (highest dose often 46.1 µM), most hits filed as cytotoxic; 400,000 compounds, 1.4% hits; further: nearly all actives have a fitted effect of over 60% in size
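Viability of parental KB-3-1 cells, measured by CellTiter-Glo luminescence, followed a 72 h incubation at 37 °C with pinned compounds in phenol-red-free DMEM containing 10% FBS.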
HT1080NT lethal – kills 2HG-producing HT-1080-NT fibrosarcoma cells. 360,000 compounds, 1.6% hits. HT-1080-NT fibrosarcoma viability, CellTiter-Glo ATP luminescence, 48 h. Potency, µM (top dose mostly 46.1 µM), most hits filed as cytotoxic. AID 686970;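 further: NT is the 2HG producing partner of a matched IDH1 knockdown line; nearly all actives have a fitted effect of over 55% in size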
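Fibrosarcoma NT cells, 750 per well in 5% FBS RPMI, were exposed to compound for 48 hours. Viability: CellTiter-Glo luminescence.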
KB-V1 MDR tox – KB-V1 MDR subline cytotoxicity | KB-V1 MDR cells viability, CellTiter-Glo, 72 h | Potency, µM (top dose mostly 46.1 µM), actives largely listed as cytotoxic | 400,000 compounds, 3.4% hits | AID 1347076; further: nearly all actives have a fitted effect of over 60% in size
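Potencies derive from concentration-effect curves fitted to normalized luminescence (CellTiter-Glo) of KB-V1 cells treated for 72 h at 37 degrees C in phenol-red-free DMEM containing 10% FBS.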
Of the large screens only hits and unclear results are named; the others gave an inactive call; ! = a repeat was not active. Most compounds without a hit are left out; they make up all but 8% or so of the library. The call rests on the fitted dose curve; in most records, active means well fitted curve in the direction sought with a large enough effect; inconclusive means small, poorly fitted or top-dose-only effect, or another doubt; inactive means no such curve, though single readings can be large; an effect the other way counts as inactive or inconclusive.

COc1cc(C(=O)NC(c2ccccc2)c2ccccc2)cc(Cl)c1OC	none
O=C(N/N=C/c1cc2c3c(c1O)CCCN3CCC2)c1ccccc1O	HT1080 IDH1KD tx inconclusive, SW480 rereplic 9.2µM, MCF10A rereplic 13µM, KB-3-1 cytotox 4.1µM, HT1080NT lethal inconclusive, KB-V1 MDR tox inconclusive
Cc1ccc(S(=O)(=O)CCC(=O)N2CCc3ccccc32)cc1	KB-V1 MDR tox 21µM
CNC(=O)c1ccsc1NC(=O)c1ccc(S(=O)(=O)N2CCCc3ccccc32)cc1	KB-3-1 cytotox 8.2µM, KB-V1 MDR tox inconclusive
CC1CC(C)CN(c2nc(NCc3ccco3)nc(N)c2[N+](=O)[O-])C1 (stereo unspecified)	MCF10A rereplic inconclusive, KB-3-1 cytotox inconclusive, KB-V1 MDR tox inconclusive
Cc1ccc(-c2nc(CSCC(=O)Nc3cc(C)on3)c(C)o2)cc1	KB-V1 MDR tox 23.1µM
O=[N+]([O-])c1ccc(-c2nnc(-c3ccccc3)c(N3CCOCC3)n2)cc1	KB-V1 MDR tox 12µM
COCCCNc1nc(SCc2ccccc2)nc2sc3c(c12)CCC3	SW480 rereplic inconclusive
COc1cc(C(=S)N2CCN(C)CC2)ccc1OCC(=O)NCc1ccccc1	none
COc1ccc(/C=N/Nc2nc(Nc3ccccc3)nc(N3CCCC3)n2)cc1[N+](=O)[O-]	HT1080 IDH1KD tx inconclusive, SW480 rereplic 18µM, MCF10A rereplic inconclusive, HT1080NT lethal 15µM, KB-V1 MDR tox inconclusive
CCS(=O)(=O)N1CCC(C(=O)NCCCOC)CC1	SW480 rereplic 15µM, MCF10A rereplic inconclusive
C=C(C)[C@@H]1C2=CC(C(=O)OC)=C(C[C@@H](C(=C)C)[C@H]3O[C@H]3C3=C[C@H]1OC3=O)O2	HT1080 IDH1KD tx 3.5µM, HT1080NT lethal 4µM (no result: SW480 rereplic, MCF10A rereplic, KB-3-1 cytotox, KB-V1 MDR tox)
CC(=O)OCCn1c([N+](=O)[O-])cnc1C=[N+]([O-])C1CCCCC1	none (no result: SW480 rereplic, MCF10A rereplic)
Cc1nc2ccccn2c1C(=O)/C=C/c1cccc([N+](=O)[O-])c1	SW480 rereplic 4.1µM, MCF10A rereplic inconclusive, KB-3-1 cytotox 2.6µM, KB-V1 MDR tox inconclusive
CCCCOCCCNC(=O)C[C@@H]1C[C@@]2(C(=O)OCC)CCC=C2N(Cc2ccco2)C1=O	none (no result: SW480 rereplic, MCF10A rereplic)
CCn1cc(C(=O)NCc2ccco2)c(=O)c2cc(S(=O)(=O)N3CCCCCC3)ccc21	HT1080 IDH1KD tx inconclusive, MCF10A rereplic inconclusive, KB-3-1 cytotox 21µM, HT1080NT lethal 15µM
O=C(NC(c1ccc(F)cc1)c1ccc2ccccc2n1)C1CCN(Cc2ccc(Oc3ccccc3)cc2)CC1 (stereo unspecified)	HT1080 IDH1KD tx inconclusive, KB-3-1 cytotox inconclusive (no result: SW480 rereplic, MCF10A rereplic)
O=C1c2ccc(Oc3ccc([N+](=O)[O-])cc3)cc2C(=O)N1c1ccncc1	none
CCOC(=O)C1(C)CCCCN1C(=O)c1cccnc1 (stereo unspecified)	HT1080NT lethal inconclusive (no result: SW480 rereplic, MCF10A rereplic)
NNc1ccc2c(C(F)(F)F)cc(C(F)(F)F)nc2n1	KB-3-1 cytotox inconclusive
COc1ccc(-c2coc3cc4oc(=O)cc(C)c4cc23)cc1F	SW480 rereplic inconclusive, MCF10A rereplic 5.17µM, KB-V1 MDR tox inconclusive
CCCCCCCc1ccc(-c2ccc(O)cc2)nc1	HT1080 IDH1KD tx inconclusive, MCF10A rereplic inconclusive
O=C1CC(N(O)c2ccccc2)C(=O)N1c1ccc(Cl)c(Cl)c1 (stereo unspecified)	MCF10A rereplic inconclusive
O=C(CSCc1ccc(Cl)cc1)N/N=C/c1ccc(OCC(=O)Nc2ccccc2)cc1	none
C[C@H](CO)N1C[C@H](C)[C@H](CN(C)C(=O)Nc2ccc(-c3cccs3)cc2)OCc2cnnn2CCCC1=O	none (no result: SW480 rereplic, MCF10A rereplic)
CCCCCCSc1cc(-c2nc3ccc(C)cn3c2NCc2ccccc2)ccc1OC	HT1080 IDH1KD tx inconclusive, SW480 rereplic inconclusive, MCF10A rereplic inconclusive, KB-3-1 cytotox inconclusive, HT1080NT lethal inconclusive, KB-V1 MDR tox 13µM!
COc1cc(/C=N/NC(=O)c2cc(-c3c(C)nn(-c4ccccc4)c3C)n[nH]2)ccc1O	SW480 rereplic inconclusive
COc1ccc2c(c1)OC[C@H]1[C@H]2N2C(=O)c3ccc(C)cc3NC(=O)[C@@]2(C)[C@H]1c1ccccc1	HT1080 IDH1KD tx inconclusive
COc1cc2c(cc1OC)C(c1cc3cc4c(cc3[nH]c1=O)OCO4)N(C(=O)C(C)C)CC2 (stereo unspecified)	SW480 rereplic inconclusive, MCF10A rereplic 8.2µM
O=C(Cn1c(C(F)(F)F)nc2ccccc21)NCCCN1CCOCC1	none
CCCCC(=O)NC(Nc1sc2c(c1C(N)=O)CCCC2)(C(=O)OCC)C(F)(F)F (stereo unspecified)	SW480 rereplic 2.91µM
CCCCCCCCC[n+]1cccc2c3ccccc3ccc21	HT1080 IDH1KD tx 10µM, SW480 rereplic inconclusive, MCF10A rereplic inconclusive, KB-3-1 cytotox inconclusive, HT1080NT lethal 7.3µM, KB-V1 MDR tox inconclusive
CCC(C)(C)C1CCC2(CC1)NC(=O)N(CC(=O)NCCc1c[nH]c3ccccc13)C2=O (stereo unspecified)	KB-3-1 cytotox inconclusive, KB-V1 MDR tox 21µM
Cc1ccnc(NC(=S)NC(=O)c2cncc(Br)c2)c1	none
Cc1cc(C)c2nc(-c3ccccn3)cc(C(=O)NCc3ccc(S(N)(=O)=O)cc3)c2c1	MCF10A rereplic 13µM (no result: HT1080 IDH1KD tx, HT1080NT lethal)
Cn1c(N)c(C(=O)COC(=O)Cc2ccccc2F)c(=O)n(C)c1=O	none
C[C@H](CO)N1C[C@H](C)[C@@H](CN(C)Cc2ccc(-c3ccccc3)cc2)Oc2c(NC(=O)Cc3ccccc3)cccc2C1=O	SW480 rereplic inconclusive, MCF10A rereplic inconclusive, KB-V1 MDR tox inconclusive
COc1ccc(-c2nnn(CC(=O)N3CCN(c4ccccc4OC)CC3)n2)cc1	none
Cc1ccccc1C(=O)N1CCN(c2ccc(NC(=O)c3ccc([N+](=O)[O-])o3)cc2)CC1	HT1080 IDH1KD tx 2.59µM, SW480 rereplic 1.64µM, MCF10A rereplic inconclusive, KB-3-1 cytotox 5.8µM, HT1080NT lethal 1.3µM, KB-V1 MDR tox inconclusive
Cn1c(=S)c2[nH]c(SCc3cccnc3)nc2n(C)c1=O	KB-V1 MDR tox 16µM
Cc1ccc(C)c(OCC(=O)Nc2ccc(S(=O)(=O)Nc3ncccn3)cc2)c1	none
CCOc1ncccc1C(=O)OCC(=O)c1ccccc1Br	none
CCN(CC)S(=O)(=O)c1cccc(C(=O)Nc2ccc(Cl)cn2)c1	KB-3-1 cytotox inconclusive, KB-V1 MDR tox 11.6µM
CCCCSc1nc2c([nH]1)c(=S)n(C)c(=O)n2C	SW480 rereplic inconclusive, MCF10A rereplic inconclusive, KB-3-1 cytotox 7.3µM, KB-V1 MDR tox 1.5µM
COc1ccc(-c2cc(-c3ccc(OC)c(OC)c3)n[nH]2)c(O)c1	HT1080 IDH1KD tx inconclusive, MCF10A rereplic inconclusive, KB-3-1 cytotox inconclusive, KB-V1 MDR tox 2.6µM
COc1cc2c(cc1OC)CN(C(=O)c1cccc(S(=O)(=O)N3CCc4ccccc43)c1)CC2	MCF10A rereplic inconclusive, KB-V1 MDR tox 21µM
OC(c1ccccc1)c1ncc(-c2ccc(Oc3ccccc3)cc2)[nH]1 (stereo unspecified)	HT1080NT lethal inconclusive (no result: SW480 rereplic, MCF10A rereplic)
Oc1ccccc1C=NNC(=S)NN=Cc1ccccc1O	HT1080 IDH1KD tx inconclusive, SW480 rereplic 3.7µM, MCF10A rereplic 18µM, KB-3-1 cytotox inconclusive, HT1080NT lethal inconclusive, KB-V1 MDR tox inconclusive
Cc1cc(C(=O)COc2cccc3cccnc23)c(C)n1C	KB-V1 MDR tox 16µM
